For assay [1], the target named is Paired box protein Pax-6 (Homo sapiens) (UniProt P26367). In words: ATG_Pax6_CIS: Attagene CIS-FACTORIAL HepG2 Assay for human Paired Box 6 (PAX6) (AID 2282956). As to conditions: HepG2 CIS-FACTORIAL PAX6 reporter transcription, RNA readout; actives raise or lower the signal. The procedure, abridged: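 Fluorescent RT-PCR products separated by capillary electrophoresis report PAX6-linked promoter mRNA in HepG2 cells 24 h post-dose. Curves fitted bidirectionally, DMSO as negative control.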
Chain of Paired box protein Pax-6 (Homo sapiens) (P26367 whole entry, looked up): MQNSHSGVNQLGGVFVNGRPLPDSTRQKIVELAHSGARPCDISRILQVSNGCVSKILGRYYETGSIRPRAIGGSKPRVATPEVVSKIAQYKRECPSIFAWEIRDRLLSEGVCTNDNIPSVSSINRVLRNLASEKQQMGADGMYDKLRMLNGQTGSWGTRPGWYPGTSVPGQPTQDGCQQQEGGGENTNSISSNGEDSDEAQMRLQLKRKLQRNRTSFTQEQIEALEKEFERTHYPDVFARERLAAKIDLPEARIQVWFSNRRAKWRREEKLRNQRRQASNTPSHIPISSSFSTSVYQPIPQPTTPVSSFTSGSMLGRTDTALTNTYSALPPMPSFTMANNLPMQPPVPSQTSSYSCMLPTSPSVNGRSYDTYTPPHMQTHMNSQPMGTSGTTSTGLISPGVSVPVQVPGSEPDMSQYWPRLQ

Assay [2] in a line: ATG_PXRE_CIS: Attagene CIS-FACTORIAL HepG2 Assay for human Pregnane X Receptor Element (PXRE) (AID 2282957). As to conditions: HepG2 Attagene CIS-FACTORIAL PXRE reporter, mRNA; actives raise or lower the signal. Put shortly:
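Endogenous transcription factor activity in HepG2 was gauged through induction of reporter mRNA driven by a cis-regulating promoter element, sampled 24 h post-treatment. Activity was fitted in both directions against DMSO negative control.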

The nature of assay [3]: ATG_RORE_CIS: Attagene CIS-FACTORIAL HepG2 Assay for human RAR-related Orphan Receptor Element (RORE) (AID 2282959). As to conditions: HepG2 Attagene cis-factorial RORE reporter, mRNA; actives raise or lower the signal. Put shortly:
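Cells were HepG2 carrying transfected cis-regulated reporter constructs, dosed for 24 hours. Total RNA was reverse-transcribed and reporter cDNA amplified, fluorescently labeled and sized by capillary electrophoresis. Activity was fitted bidirectionally relative to DMSO.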

Assay [4] in a line: ATG_Sox_CIS: Attagene CIS-FACTORIAL HepG2 Assay for human SRY-box transcription factor (SOX) (AID 2282960). As to conditions: HepG2 Attagene cis-factorial SOX reporter, mRNA; actives raise or lower the signal. Put shortly: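 Transient MRTU transfection of HepG2; 24 h compound incubation; TriZol RNA, oligo(dT) RT, PCR, 6-FAM primer extension, HpaI cut, CE. Bidirectional fit, DMSO = baseline.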

Assay [5] has as its target Transcription factor Sp1 (Homo sapiens) (UniProt P08047). In words: ATG_Sp1_CIS: Attagene CIS-FACTORIAL HepG2 Assay for human Specificity Protein 1 (Sp1) (AID 2282961). As to conditions: HepG2 Sp1 cis-reporter transcription, actives raise or lower the signal. Put shortly:
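Endogenous Sp1 activity was gauged in human liver HepG2 cells bearing transfected reporter units under a cis-regulating promoter. After 24 h dosing, reporter mRNA was quantified by RT-PCR with capillary electrophoresis, and activity fitted bidirectionally versus DMSO.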

Assay [6] can be described thus: ATG_SREBP_CIS: Attagene CIS-FACTORIAL HepG2 Assay for human Sterol Regulatory Element Binding (SREBP) (AID 2282962). The following applies: HepG2 Attagene cis-factorial SREBP reporter, mRNA; actives raise or lower the signal. The procedure, abridged:
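Endogenous factor activity is measured in HepG2 through multiplexed reporter units under cis-element control. Following a 24 h incubation, reporter transcripts are reverse-transcribed, PCR-amplified and sized by capillary electrophoresis; activity is fitted in both directions relative to DMSO.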

Assay [7] concerns the target Signal transducer and activator of transcription 3 (Homo sapiens) (UniProt P40763). The assay can be described thus: ATG_STAT3_CIS: Attagene CIS-FACTORIAL HepG2 Assay for human Signal Transducer and Activator of Transcription 3 (STAT3) (AID 2282963). The following applies: HepG2, Attagene cis-factorial STAT3 reporter transcription; actives raise or lower the signal. The procedure, abridged: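 Cis-factorial format: endogenous transcription factors in HepG2 drive transfected reporter units. After 24 h treatment, reporter RNA was reverse-transcribed, amplified, FAM-labelled and HpaI-digested before CE analysis; activity scored in both directions against DMSO.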

Assay [8] is described as follows: ATG_TA_CIS: Attagene CIS-FACTORIAL HepG2 Assay for human TA Basal Promoter (AID 2282964). The following applies: HepG2 Attagene CIS-factorial TA basal promoter reporter; actives raise or lower the signal. Put shortly: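 Background internal-marker endpoint from a 52-component HepG2 cis-reporter panel. Cells treated 24 h; reporter transcripts quantified via RT-PCR and CE fluorescence against DMSO baseline.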

Assay [9] is described as follows: ATG_TCF_b_cat_CIS: Attagene CIS-FACTORIAL HepG2 Assay for human T-Cell-Factor with beta-catenin (TCF/b-cat) (AID 2282965). The following applies: HepG2 TCF/beta-catenin cis-reporter transcription, actives raise or lower the signal. Put shortly:
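Endogenous transcription factor activity is captured through cis-promoter reporter constructs transiently introduced into human HepG2 liver cells. Induced reporter mRNA is measured after 24 h and fitted bidirectionally relative to DMSO.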

Assay [10] in a line: ATG_TAL_CIS: Attagene CIS-FACTORIAL HepG2 Assay for human TAL Basal Promoter (AID 2282966).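 Further: background control endpoint measuring basal TAL promoter reporter mRNA not a specific factor.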 The following applies: HepG2 Attagene cis-factorial TAL promoter reporter; actives raise or lower the signal. Put shortly: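 Endogenous transcription-factor activity is sensed in HepG2 cells through transfected cis-promoter reporter constructs. After 24 h dosing, reporter transcripts are quantified by RT-PCR and capillary electrophoresis. Gain or loss of signal is fitted relative to DMSO.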

A short description of assay [11]: ATG_TGFb_CIS: Attagene CIS-FACTORIAL HepG2 Assay for human Transforming Growth Factor (TGF) (AID 2282967). As to conditions: HepG2 Attagene CIS TGFb reporter, mRNA transcription; actives raise or lower the signal. Put shortly: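 Liver HepG2 line, cis-factorial reporter panel, 24 h dosing. Quantitation: RT-PCR products labeled with 6-FAM, cut with HpaI, resolved by capillary electrophoresis; DMSO-referenced bidirectional analysis.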

The target of assay [12] is Estrogen receptor (Homo sapiens) (UniProt P03372). In words: ATG_ERa_TRANS: Attagene TRANS-FACTORIAL HepG2 Assay for human Estrogen Receptor alpha (ERa) (AID 2282970; active means hit-call score of the fitted dose curve at least 0.9, where 1 is the maximum). As to conditions: HepG2 Attagene TRANS ERa GAL4 reporter, mRNA. Put shortly: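 Transfected HepG2 cells carrying GAL4-UAS-driven reporter units were dosed for 24 hours. Total RNA was reverse-transcribed, reporter sequences PCR-amplified, FAM-labelled, HpaI-digested and resolved by capillary electrophoresis. Increases over DMSO control defined activity.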
Chain of Estrogen receptor (Homo sapiens) (P03372 whole entry, looked up, the tested form may be a part): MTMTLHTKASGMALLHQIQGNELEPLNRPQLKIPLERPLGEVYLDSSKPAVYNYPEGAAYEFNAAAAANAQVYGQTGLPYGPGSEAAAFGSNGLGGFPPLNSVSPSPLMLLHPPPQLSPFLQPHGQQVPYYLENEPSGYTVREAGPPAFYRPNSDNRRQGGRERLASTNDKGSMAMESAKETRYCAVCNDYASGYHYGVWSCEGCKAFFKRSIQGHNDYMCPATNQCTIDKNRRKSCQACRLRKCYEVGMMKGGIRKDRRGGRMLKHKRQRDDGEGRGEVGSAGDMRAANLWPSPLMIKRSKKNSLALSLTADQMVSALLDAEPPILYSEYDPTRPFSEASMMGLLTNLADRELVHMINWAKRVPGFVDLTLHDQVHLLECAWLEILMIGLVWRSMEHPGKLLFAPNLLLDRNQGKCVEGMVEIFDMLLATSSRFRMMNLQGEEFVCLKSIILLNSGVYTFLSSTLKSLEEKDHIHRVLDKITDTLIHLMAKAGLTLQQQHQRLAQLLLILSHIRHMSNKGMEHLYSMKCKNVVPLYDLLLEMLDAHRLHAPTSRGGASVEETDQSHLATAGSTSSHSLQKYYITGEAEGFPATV

Assay [13] deals with X-box-binding protein 1 (Homo sapiens) (UniProt P17861). In words: ATG_Xbp1_CIS: Attagene CIS-FACTORIAL HepG2 Assay for human X-box Binding Protein 1 (XBP1) (AID 2282972). The following applies: HepG2 XBP1 cis-element reporter, Attagene multiplex; actives raise or lower the signal. The procedure, abridged: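 Multiplexed cis-reporter readout in transfected HepG2 liver cells. Exposure lasted 24 hours. Activity in either direction was fitted against DMSO as negative control and baseline.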
Chain of X-box-binding protein 1 (Homo sapiens) (P17861 whole entry, looked up): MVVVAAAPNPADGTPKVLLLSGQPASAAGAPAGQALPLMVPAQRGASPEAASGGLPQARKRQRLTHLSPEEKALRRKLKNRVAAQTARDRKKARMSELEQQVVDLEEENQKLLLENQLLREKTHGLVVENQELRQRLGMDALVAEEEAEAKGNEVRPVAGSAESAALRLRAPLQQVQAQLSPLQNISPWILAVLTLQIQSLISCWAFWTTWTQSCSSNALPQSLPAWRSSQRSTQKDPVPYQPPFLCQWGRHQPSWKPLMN

Assay [14] can be described thus: ATG_M_19_TRANS: Attagene TRANS-FACTORIAL HepG2 Assay for M19 Transcription Factor (Internal Marker) (AID 2282974; active means hit-call score of the fitted dose curve at least 0.9, where 1 is the maximum). As to conditions: HepG2 Attagene TRANS-FACTORIAL M19 internal marker reporter. The procedure, abridged: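 Cells: human HepG2, transiently transfected with multiplexed reporter transcription units. Exposure: 24 h. Detection: RT-PCR of reporter mRNA with capillary electrophoresis. Analysis: gain-of-signal vs DMSO.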

Assay [15] is described as follows: ATG_GAL4_TRANS: Attagene TRANS-FACTORIAL HepG2 Assay for GAL4 (Internal Marker) (AID 2282976; active means hit-call score of the fitted dose curve at least 0.9, where 1 is the maximum). The following applies: HepG2 Attagene TRANS GAL4 internal marker reporter. The procedure, abridged: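 Fluorescence from capillary electrophoresis of labelled RT-PCR products quantifies reporter mRNA induction after 24 h dosing of HepG2 cells carrying transfected GAL4-UAS reporter transcription units. Vehicle DMSO serves as baseline.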

Assay [16] can be described thus: ATG_PPRE_CIS: Attagene CIS-FACTORIAL HepG2 Assay for human Peroxisome Proliferator-activated Response Element (PPRE) (AID 2282958). The following applies: HepG2 PPRE cis-element reporter, Attagene transcription factor profiling; actives raise or lower the signal. The procedure, abridged: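 Cells are first transfected transiently with the multiplexed reporter library, then dosed for 24 h. Total RNA is reverse-transcribed, amplified, fluorescently end-labeled and HpaI-cut before capillary electrophoresis; activity is fitted bidirectionally against DMSO controls.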

Assay [17] can be described thus: ATG_VDRE_CIS: Attagene CIS-FACTORIAL HepG2 Assay for human Vitamin D Receptor Element (VDRE) (AID 2282968). As to conditions: HepG2 VDRE cis-reporter transcription, actives raise or lower the signal. The procedure, abridged:
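Measures endogenous factor activity through cis-element-driven reporter transcripts in transiently transfected HepG2. Cells are treated 24 h; reporter mRNA is quantified by RT-PCR and capillary electrophoresis; fitting is bidirectional.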

The target in assay [18] is Steroid hormone receptor ERR1 (Homo sapiens) (UniProt P11474). In words: ATG_ERRa_TRANS: Attagene TRANS-FACTORIAL HepG2 Assay for human Estrogen-Related Receptor alpha (ERRa) (AID 2282971; active means hit-call score of the fitted dose curve at least 0.9, where 1 is the maximum). As to conditions: HepG2 Attagene TRANS reporter, ERRa transactivation. Put shortly:
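HepG2 cells were transiently transfected with multiple GAL4-UAS reporter units, then dosed with compound for 24 h. Total RNA was reverse-transcribed, reporter cDNA PCR-amplified and fluorescently labelled, and fragments resolved by capillary electrophoresis; induction was compared with DMSO.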

Results filed as inconclusive are left out. Calls of active or inactive are those of the source. How the source made its calls, unless noted: active means hit-call score of the fitted dose curve at least 0.9, where 1 is the maximum; inactive means score below 0.9.

Chain of Transcription factor Sp1 (Homo sapiens) (P08047 whole entry, looked up): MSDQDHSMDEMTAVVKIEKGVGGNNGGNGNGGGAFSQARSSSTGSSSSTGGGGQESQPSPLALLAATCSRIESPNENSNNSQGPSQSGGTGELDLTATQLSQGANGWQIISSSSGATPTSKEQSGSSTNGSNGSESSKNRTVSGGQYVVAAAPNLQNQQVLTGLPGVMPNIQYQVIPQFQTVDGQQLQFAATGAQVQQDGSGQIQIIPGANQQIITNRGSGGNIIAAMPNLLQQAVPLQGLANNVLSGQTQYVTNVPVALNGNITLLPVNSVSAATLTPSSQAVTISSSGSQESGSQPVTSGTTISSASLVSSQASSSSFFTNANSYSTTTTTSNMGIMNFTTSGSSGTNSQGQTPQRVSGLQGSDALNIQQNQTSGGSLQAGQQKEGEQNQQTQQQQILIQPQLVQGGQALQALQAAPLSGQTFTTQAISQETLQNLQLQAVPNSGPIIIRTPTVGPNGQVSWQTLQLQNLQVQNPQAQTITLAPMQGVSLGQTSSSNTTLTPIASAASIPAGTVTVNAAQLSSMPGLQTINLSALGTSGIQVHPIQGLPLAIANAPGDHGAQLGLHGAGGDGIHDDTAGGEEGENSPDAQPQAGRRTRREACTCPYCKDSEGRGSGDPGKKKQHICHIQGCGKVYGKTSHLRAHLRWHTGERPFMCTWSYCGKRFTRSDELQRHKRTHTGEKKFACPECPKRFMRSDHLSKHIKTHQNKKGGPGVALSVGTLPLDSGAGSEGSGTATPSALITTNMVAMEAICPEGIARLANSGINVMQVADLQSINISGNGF
Chain of Signal transducer and activator of transcription 3 (Homo sapiens) (P40763 whole entry, looked up): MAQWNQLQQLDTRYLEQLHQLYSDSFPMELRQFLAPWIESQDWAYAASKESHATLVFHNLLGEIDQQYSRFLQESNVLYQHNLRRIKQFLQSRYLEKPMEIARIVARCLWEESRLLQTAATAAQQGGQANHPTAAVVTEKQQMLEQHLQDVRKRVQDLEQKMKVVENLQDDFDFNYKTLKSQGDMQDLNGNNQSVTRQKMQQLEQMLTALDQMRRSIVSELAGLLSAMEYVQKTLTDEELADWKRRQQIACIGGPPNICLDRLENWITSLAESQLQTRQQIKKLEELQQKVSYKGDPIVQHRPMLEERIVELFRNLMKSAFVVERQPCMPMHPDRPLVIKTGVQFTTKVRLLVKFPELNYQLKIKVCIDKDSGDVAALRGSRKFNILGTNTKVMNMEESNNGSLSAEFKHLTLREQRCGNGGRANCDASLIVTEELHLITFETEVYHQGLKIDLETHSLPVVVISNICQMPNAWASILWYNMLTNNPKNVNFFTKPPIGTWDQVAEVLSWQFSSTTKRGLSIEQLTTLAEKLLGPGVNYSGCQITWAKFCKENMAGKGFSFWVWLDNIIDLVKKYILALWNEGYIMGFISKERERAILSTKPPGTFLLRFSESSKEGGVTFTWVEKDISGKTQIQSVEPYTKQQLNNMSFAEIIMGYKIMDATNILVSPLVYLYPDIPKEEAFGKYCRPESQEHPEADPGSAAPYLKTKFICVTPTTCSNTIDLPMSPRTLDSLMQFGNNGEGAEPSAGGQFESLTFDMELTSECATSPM
Chain of Steroid hormone receptor ERR1 (Homo sapiens) (P11474 whole entry, looked up, the tested form may be a part): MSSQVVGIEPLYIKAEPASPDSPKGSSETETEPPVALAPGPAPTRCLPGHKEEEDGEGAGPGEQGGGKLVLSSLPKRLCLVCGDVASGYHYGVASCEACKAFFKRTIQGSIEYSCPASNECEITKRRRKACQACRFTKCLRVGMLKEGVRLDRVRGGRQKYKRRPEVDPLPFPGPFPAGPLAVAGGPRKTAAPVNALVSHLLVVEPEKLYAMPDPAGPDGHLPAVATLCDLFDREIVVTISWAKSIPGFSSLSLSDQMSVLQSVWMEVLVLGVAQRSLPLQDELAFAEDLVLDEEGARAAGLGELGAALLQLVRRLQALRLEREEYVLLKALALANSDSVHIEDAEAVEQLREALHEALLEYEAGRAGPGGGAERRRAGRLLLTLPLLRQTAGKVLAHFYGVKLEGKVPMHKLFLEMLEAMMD

As for `CO[Si](CCCS)(OC)OC`, the outcome in assay [1], in assay [2], in assay [3], in [4], in assay [5] and in [6] was inactive. Further, the molecule was called inactive in [7], in assay [8], in [9], in assay [10], in assay [11] and in assay [12]. Besides, the molecule was called inactive in assay [13], in [14] and in assay [15].
In the case of `CCCCCCCC(=O)OCC`, the molecule was classed as inactive in assay [1], in assay [16], in assay [3], in assay [4], in [6] and in assay [7]. Further, the molecule was called inactive in [8], in assay [9], in assay [10], in assay [11], in assay [17] and in assay [12]. Besides, the molecule was classed as inactive in assay [18], in [14] and in assay [15].
Consider `Clc1cccnc1`, for which the call in assay [1], in assay [16], in [3], in [4], in [5] and in assay [6] was inactive. Also, the outcome in [7], in assay [9], in [10], in [11], in [17] and in assay [13] was inactive. The call in assay [14] and in assay [15] was inactive.
Turning to `C=CCCCCCCCCO`, the molecule was called inactive in assay [1], in assay [3], in assay [4], in [6], in assay [8] and in assay [9]. Besides, the call in [10], in assay [11], in [17], in assay [12], in assay [13] and in [15] was inactive.
With `CCC1COC(=O)O1` (stereo not drawn), the molecule was classed as inactive in assay [1], in assay [3], in [4], in [6], in assay [7] and in assay [8]. Besides, the outcome in assay [9], in [10], in assay [11], in [17], in assay [12] and in assay [13] was inactive. In addition, the AC50 in assay [2] is 16.6 µM (active).
As to `CC(=O)C(C)C`, the outcome in [1], in assay [2], in assay [3], in assay [4], in assay [5] and in assay [6] was inactive. In addition, the molecule was classed as inactive in assay [7], in assay [8], in assay [9], in [10], in assay [11] and in assay [17]. Besides, the call in assay [12], in assay [13], in assay [14] and in [15] was inactive.
Take `CC(=O)CCC=C(C)C`: the molecule was classed as inactive in [1], in assay [2], in assay [3], in [4], in assay [6] and in assay [7]. Besides, the molecule was classed as inactive in [8], in assay [9], in [10], in [17], in [12] and in assay [13]. Besides, the molecule was called inactive in assay [15].
In the case of `CC(=O)/C=C/C1C(C)=CCCC1(C)C` (stereo not drawn), the result in assay [1], in assay [4], in [5], in assay [6], in [7] and in [9] was inactive. The molecule was classed as inactive in assay [10], in [11], in [13] and in assay [14]. Further, the AC50 is 5.09 µM (active) in assay [2], 13.3 µM (active) in [17] and 24.2 µM (active) in assay [12].
Turning to `CCC[Si](OC)(OC)OC`, the call in assay [1], in [3], in assay [4], in assay [5], in assay [6] and in assay [7] was inactive. Besides, the molecule was classed as inactive in assay [8], in assay [9], in assay [10], in [11], in assay [17] and in assay [12]. In addition, the call in assay [18] and in assay [14] was inactive.
For `CCc1cccc(CC)c1`, the call in [1], in assay [2], in [4], in [5], in [6] and in assay [7] was inactive. In addition, the outcome in assay [8], in assay [9], in [10], in [17], in assay [12] and in assay [15] was inactive.
As for `Cc1cc(=O)[nH]c(=O)[nH]1`, the outcome in [1], in [4], in [5], in assay [6], in assay [7] and in assay [8] was inactive. Further, the result in [9], in assay [10], in [17], in assay [13] and in assay [15] was inactive. The AC50 in assay [2] was 24.8 µM (active).
Turning to `O=C1CCCCC1C1CCCCC1` (stereo not drawn), the molecule was classed as inactive in assay [1], in assay [3], in [4], in assay [6], in assay [7] and in assay [9]. Also, the outcome in assay [10], in assay [11], in assay [17], in assay [12], in assay [13] and in [14] was inactive. Besides, the molecule was called inactive in assay [15]. For the same molecule, in assay [2], the AC50 is 27.3 µM (active).

Broadly, the AC50 is the concentration giving half of the maximal activity seen.

The record behind these values is PubChem BioAssay (EPA / NIEHS).
